Tested on: Vero E6 infected with SARS-CoV-2
Test: inhibition of SARS-CoV-2 cytopathic effect; higher = more antiviral protection, active = above 15
Settings: 48 h

Measured: inhibition of SARS-CoV-2 cytopathic effect

CCOC(=O)c1ccccc1OC(N)=O [ethyl-2-(carbamoyloxy)benzoate]
inactive: 1 nM -8.28% | 8.33 nM -7.77% | 100 nM -4.5% | 833.33 nM -2.39% | 10000 nM -3.35%

COc1ccc2nc3[nH]nc(C)c3c(NCCOCCO)c2c1
inactive: 1 nM -3.38% | 8.33 nM -2.01% | 100 nM -3.28% | 833.33 nM -0.23% | 10000 nM -2.9%

CCOc1ccccc1OC(c1ccccc1)C1CNCCO1 (stereo not given) [reboxetine]
inactive: 1 nM 0.65% | 8.33 nM 1.82% | 100 nM 0.81% | 833.33 nM -0.58% | 10000 nM -1.59%

O=C(N/N=C/c1ccc([N+](=O)[O-])o1)c1cc([N+](=O)[O-])cc([N+](=O)[O-])c1O [nifursol]
inactive: 1 nM 0.19% | 8.33 nM 3.21% | 100 nM 2.56% | 833.33 nM 2.62% | 10000 nM 2.82%

[O-][S+](c1ccccc1)c1ccc2nnnn2n1 (stereo not given)
inactive: 1 nM 2.27% | 8.33 nM 2.68% | 100 nM 0.02% | 833.33 nM 1.7% | 10000 nM 14%

COc1ccc(-c2sc(NC(=O)C(C)(C)C)nc2C)cc1S(=O)(=O)Nc1ccc(O)cc1 [PI4KIII-beta-inhibitor-1]
inactive: 1 nM -2.8% | 8.33 nM -1.82% | 100 nM 0.52% | 833.33 nM 0.18% | 10000 nM 5.19%

O=C(O)CCNC(=O)c1ccccc1 [betamipron]
inactive: 1 nM -2.23% | 8.33 nM -0.21% | 100 nM 0.07% | 833.33 nM -1.91% | 10000 nM -2.18%
